Reference: the supplement of paper PMC9135407
Where a name gives a salt, the structure may show the parent alone.

What follows are compounds tested on primary human hepatic stellate cells (donor 1) (assay: PSMB2 reference mRNA level vs DMSO (fold); higher = more PSMB2 expression). Details: 48 h.
Protocol: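 Secondary qRT-PCR screen in primary human HSCs (donor 1), 384-well plates, with compounds dispensed in quadruplicate and incubated for 48 h. Cells-to-CT lysates were used for multiplexed TaqMan qPCR of ACTA2 or COL1A1 with PSMB2 as reference. Fold changes versus DMSO come from a linear model (Ct_gene ~ Ct_PSMB2 + plate + chemical). A hit is defined as COL1A1 and ACTA2 FC <0.5 (FDR <0.05) with PSMB2 between 0.2 and 2.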

SMILES	PSMB2 reference mRNA level
CC(C)c1cc(-c2n[nH]c(=O)n2-c2ccc3c(ccn3C)c2)c(O)cc1O [Ganetespib (STA-9090)] (33.3333 µM)	0.415
COC(=O)C[C@](O)(CCCC(C)(C)O)C(=O)O[C@@H]1C(OC)=C[C@]23CCCN2CCc2cc4c(cc2[C@H]13)OCO4 [Homoharringtonine] (33.3333 µM)	0.38
C[C@]12CC[C@H](O)CC1=CC[C@@H]1[C@@H]2CC[C@]2(C)C(n3cnc4ccccc43)=CC[C@@H]12 [Galeterone] (33.3333 µM)	0.0945
CC(C)(C)c1cc(NC(=O)Nc2ccc(-c3cn4c(n3)sc3cc(OCCN5CCOCC5)ccc34)cc2)no1 [Quizartinib  (AC220)] (11.1 µM)	2.12
O=C1NC(=O)/C(=C/c2ccc(-c3ccc(F)cc3O)o2)S1 (33.3333 µM)	3.41
NS(=O)(=O)C#Cc1ccccc1 [Pifithrin->m] (33.3333 µM)	5.28
N=C(N)SCCc1ccc(OCc2ccc([N+](=O)[O-])cc2)cc1 [KB-R7943 mesylate] (33.3333 µM)	0.61
Cc1cc(Nc2cc(N3CCN(C)CC3)nc(/C=C/c3ccccc3)n2)n[nH]1 (11.1 µM)	0.122
CCN1CCC(n2cc(CNc3cc(Cl)c4ncc(C#N)c(Nc5ccc(F)c(Cl)c5)c4c3)nn2)CC1 (33.3333 µM)	0.0139
c1ccc2c(NCCCCCCCNc3c4c(nc5ccccc35)CCCC4)c3c(nc2c1)CCCC3 [bis(7)-Tacrine] (3.33333 µM)	0.971
CCC/C=C\C=C/C(=O)N[C@@H](CC(N)=O)C(=O)NC(CC(N)=O)C(=O)N[C@@H](C(=O)N[C@H](CCCN)C(=O)N[C@@H](C(=O)N[C@@H](C(=O)N[C@@H](C(=O)N[C@H](C(=O)N[C@@H](Cc1ccccc1)C(=O)N[C@H](CCCN)C(=O)NC(C(=O)N[C@H](C(=O)NC(C(=O)NCC(=O)N[C@@H](CC(C)C)C(=O)N[C@H](C)C(=O)NC(C(=O)O)C1CCC(O)C(Cl)C1)C1CCC(O)CC1)[C@H](C)O)C1CCC(O)CC1)[C@H](C)O)C1CCC(O)CC1)C1CCC(O)CC1)[C@H](C)O)C1CCC(O)CC1 (stereo not given in full) (33.3333 µM)	0.369
CSc1ccc2c(c1)C(N1CCN(C)CC1)Cc1ccccc1S2 (stereo not given) [Methiothepin maleate] (33.3333 µM)	0.000808
Cc1nc2ccc(-n3ncc(C(=O)c4cc5ccccc5[nH]4)c3N)cc2[nH]1 (33.3333 µM)	0.324
Cc1ccc(NC(=O)C(C)C)cc1C1CCN(Cc2ccc(Oc3ccc(F)c(F)c3)cc2)CC1 (33.3333 µM)	2.26
c1cc(OCCN2CCCCC2)cc(-c2n[nH]c3ccc(-c4nnc[nH]4)cc23)c1 (33.3333 µM)	0.677
O=C1Nc2ccccc2/C1=C1/Nc2ccccc2C1=O [Indirubin] (63.5333 µM)	1.03
CN1CCC(CNc2ccc3ncc(-c4cccc(OC(F)(F)F)c4)n3n2)CC1 (6.66667 µM)	0.712
CCCCCCCCCCCCC/C=C/[C@@H](O)[C@H](CO)N(C)C [N,N-Dimethylsphingosine] (3.33333 µM)	0.511
CC1(C)CC(=O)c2c(C(F)(F)F)nn(-c3ccc(C(N)=O)c(N[C@H]4CC[C@H](OC(=O)CN)CC4)c3)c2C1 (33.3333 µM)	0.59
Cc1ccc(-c2ccc3c(ccc4sc5c(c43)NC[C@@H](C)NC5=O)n2)cn1 (33.3333 µM)	3.41

SMILES	PSMB2 reference mRNA level
CCc1cc2c(cc1CC)CC(NC[C@H](O)c1ccc(O)c3[nH]c(=O)ccc13)C2 [Indacaterol Maleate] (33.3333 µM)	0.728
CNCc1ccc(-c2cc(-c3nc(-c4ccc(S(=O)(=O)C(C)C)cc4)cnc3N)on2)cc1 (11.1 µM)	0.118
CN(C)CCCCC(=O)Nc1ccc(NC(=S)NC(=O)c2ccc(C(C)(C)C)cc2)cc1 [Tenovin-6] (33.3333 µM)	0.000996
CCN(CC)CC#CCOC(=O)C(O)(c1ccccc1)C1CCCCC1 (stereo not given) [Oxybutynin chloride] (16.9333 µM)	1.08
CN1CCC(=C2c3ccccc3C=Cc3ccccc32)CC1 [Cyproheptadine] (33.3333 µM)	0.904
CCOC(=O)C1=C(COCCN)NC(C)=C(C(=O)OC)C1c1ccccc1Cl (stereo not given) (33.3333 µM)	1.28
OCCN1CCN(CCCN2c3ccccc3Sc3ccc(C(F)(F)F)cc32)CC1 (33.3333 µM)	0.145
O=C(c1ccc(/C=C/c2n[nH]c3ccccc23)cc1)N1CCNCC1 (33.3333 µM)	0.0479
Cc1cccc(Nc2nc(-c3ccncc3)cs2)c1 (11.1 µM)	1.45
CC[C@@H]1C(=O)N(C)c2cnc(Nc3ccc(C(=O)NC4CCN(C)CC4)cc3OC)nc2N1C1CCCC1 (33.3333 µM)	0.0022
CCN(CC)CCOc1ccc(Cc2ccccc2)cc1 [DPPE fumarate] (33.3333 µM)	0.798
C[C@@H]1CN(CCCn2c3ccccc3c3ccccc32)C[C@H](C)N1 [Rimcazole dihydrochloride] (33.3333 µM)	0.0107
CN(C)CCC(c1ccc(Br)cc1)c1ccccn1 (stereo not given) [Brompheniramine maleate] (33.3333 µM)	1.3
O=C1NCN(c2ccccc2)C12CCN(CCCC(c1ccc(F)cc1)c1ccc(F)cc1)CC2 [Fluspirilene] (14.0333 µM)	1.38
CCCCCCCCCCCCCCCCn1cc[n+](Cc2ccccc2)c1C (11.1 µM)	0.00468
CNCc1ccc(C)c(NC(=O)c2ccc(Nc3nc(-c4ccccc4)c4ccccc4n3)cc2)c1 (33.3333 µM)	0.000816
Cc1[nH]c(/C=C2\C(=O)Nc3ccc(S(=O)(=O)N(C)c4cccc(Cl)c4)cc32)c(C)c1C(=O)N1CCN(C)CC1 (33.3333 µM)	0.98
CCN(CC)CCNC(=O)c1c(C)[nH]c(/C=C2\C(=O)Nc3ccc(F)cc32)c1C (6.66667 µM)	2.81
Cn1cc(CNCC2CCN(c3ncc(C(=O)NO)cn3)CC2)c2ccccc21 [Quisinostat] (33.3333 µM)	0.103
Cc1cnc(-c2cnc(NCCNc3ccc(C#N)cn3)nc2-c2ccc(Cl)cc2Cl)[nH]1 (33.3333 µM)	2.78
